Among all 290,000 compounds or so, about 140 (0.048%) were called active.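 Rule for the calls: active = activation above 40% with more than 50 cells counted in the well; inconclusive = wells holding fewer than 50 cells, flagged as toxic or sparse; inactive = the rest.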 This excerpt belongs to a sample that is enriched for actives.
Legend:
[1] = GPR55 agonists via beta-arrestin recruitment, primary screen, imaging, U2OS cells, beta-arrestin-GFP redistribution (AID 1961); conditions: measured here: cytotoxicity, cells analyzed, at 10 µM;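 note: U2OS osteosarcoma cells stably expressing GPR55 and beta-arrestin-GFP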;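 for activation: plate controls were DMSO negative control for no effect and LPI positive control for full effect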
[2] = molecular target: G-protein coupled receptor 55 (Homo sapiens) (UniProt Q9Y2T6); test: as above; conditions: at 10 µM, stronger effect = higher value
Chain of G-protein coupled receptor 55 (Homo sapiens) (Q9Y2T6 whole entry, looked up): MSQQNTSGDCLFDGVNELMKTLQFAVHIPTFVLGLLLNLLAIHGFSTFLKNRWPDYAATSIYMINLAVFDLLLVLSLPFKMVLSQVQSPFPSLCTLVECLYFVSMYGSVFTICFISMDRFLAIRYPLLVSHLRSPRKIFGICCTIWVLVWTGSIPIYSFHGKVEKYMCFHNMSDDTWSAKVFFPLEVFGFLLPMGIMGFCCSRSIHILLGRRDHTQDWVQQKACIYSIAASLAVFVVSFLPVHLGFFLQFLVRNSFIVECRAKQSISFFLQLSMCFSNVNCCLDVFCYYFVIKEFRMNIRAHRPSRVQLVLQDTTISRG

## COc1ccccc1NS(=O)(=O)c1cc([N+](=O)[O-])ccc1N/N=C/c1sc(N2CCOCC2)nc1-c1ccccc1
[1]
  cell count: 331 cells
[2]
  activation: 48.8% (active)

## Cc1nnnn1/C(=C\c1ccccc1)C(=O)OCC(=O)N1CC2(C)CC1CC(C)(C)C2 (centres undefined)
[1]
  cell count: 330 cells
[2]
  activation: 74.3% (active)

## Cn1c(SCC(=O)NNC(=O)Nc2ccc(Cl)cc2)nnc1-c1ccccc1
[1]
  cell count: 332 cells
[2]
  activation: -0.1% (inactive)

## CC(C)c1ccc(/C=C/C(=O)NC2=NCCS2)cc1
[1]
  cell count: 384 cells
[2]
  activation: 0% (inactive)

## CCOc1ccc(OCCOCCN2CCOCC2)cc1
[1]
  cell count: 322 cells
[2]
  activation: -0.1% (inactive)

## Cc1ccccc1NC(=O)NC1CCCCC1C (centres undefined)
[1]
  cell count: 353 cells
[2]
  activation: 0.4% (inactive)

## CCC1Sc2ccc(S(=O)(=O)CCC(=O)Nc3cc(C)ccn3)cc2NC1=O (centres undefined)
[1]
  cell count: 341 cells
[2]
  activation: -0.1% (inactive)

## Cc1cccc(CC(=O)N2CCOCC2)c1
[1]
  cell count: 411 cells
[2]
  activation: 1.4% (inactive)

## Cc1ccc2oc(=O)cc(CN3CCN(Cc4ccccc4)CC3)c2c1
[1]
  cell count: 335 cells
[2]
  activation: 0% (inactive)

## Cc1cccc2nc(COc3ccc4ccccc4c3Br)cn12
[1]
  cell count: 340 cells
[2]
  activation: 0.4% (inactive)

## O=C(O)c1cccc(CSc2ncn[nH]2)c1
[1]
  cell count: 346 cells
[2]
  activation: 0.4% (inactive)

## CCN(CC)C(=O)CSc1nnc(-c2ccccc2)n1-c1ccccc1
[1]
  cell count: 281 cells
[2]
  activation: 0.2% (inactive)

## Nc1cc(-c2ccccc2)n2c(n1)nc1ccccc12
[1]
  cell count: 331 cells
[2]
  activation: 0.3% (inactive)

## Cc1nnc(SC(C)C)n(N)c1=O
[1]
  cell count: 256 cells
[2]
  activation: -1.1% (inactive)

## CC(C)Cn1c(N)c(C(=O)COC(=O)c2cc(-c3ccco3)nc3ccccc23)c(=O)n(C)c1=O
[1]
  cell count: 285 cells
[2]
  activation: -0.1% (inactive)

## CC(=O)Nc1cccc(/C(C)=N/NC(=O)c2cccs2)c1
[1]
  cell count: 330 cells
[2]
  activation: -0.4% (inactive)

## CC(C)(C)C1=CC=C(C(C)(C)C)C(=O)C1=O
[1]
  cell count: 365 cells
[2]
  activation: 24.1% (inactive)

## O=[N+]([O-])c1ccc(N/N=C/c2sc(N3CCOCC3)nc2-c2ccccc2)c(S(=O)(=O)Nc2ccc(Cl)cc2)c1
[1]
  cell count: 392 cells
[2]
  activation: 18% (inactive)

## Fc1cccc(NCCc2c[nH]c3ccccc23)n1
[1]
  cell count: 334 cells
[2]
  activation: -0.2% (inactive)

## Cc1ccc(SC[C@H](CC(C)C)N2CCN(CCc3ccccc3)CCC2=O)cc1
[1]
  cell count: 305 cells
[2]
  activation: 193% (active)

## CCN1CCCC1CNCc1cc(OC)c(OC)c(OC)c1 (centres undefined)
[1]
  cell count: 313 cells
[2]
  activation: -0.1% (inactive)

## Cc1cccc2cc3c(N)c(C(=O)N4CCCc5ccccc54)sc3nc12
[1]
  cell count: 244 cells
[2]
  activation: 0.1% (inactive)

## COc1cccc(CNC(=O)c2cccc(S(=O)(=O)N3CCN(C)CC3)c2)c1
[1]
  cell count: 306 cells
[2]
  activation: 0% (inactive)

## CCOc1ccc2nc(SCC(=O)N3c4ccccc4Sc4ccccc43)c(C#N)cc2c1
[1]
  cell count: 304 cells
[2]
  activation: 112% (active)

## Cc1cccc(OCc2n(CC(=O)OC3CC(C)CCC3C(C)C)c3ccccc3[n+]2C)c1 (centres undefined)
[1]
  cell count: 339 cells
[2]
  activation: 81.2% (active)

## CCOC(=O)CS(=O)(=O)c1nc(-c2ccc(F)cc2)cc(C(F)(F)F)n1
[1]
  cell count: 353 cells
[2]
  activation: 16.3% (inactive)

## COc1cccc(NS(=O)(=O)c2ccc3c(c2)NC(=O)C(C)C(=O)N3)c1 (centres undefined)
[1]
  cell count: 385 cells
[2]
  activation: -0.1% (inactive)

## Cc1cccc2nc(COc3ccc(Cl)c4cccnc34)cn12
[1]
  cell count: 263 cells
[2]
  activation: 80.9% (active)

## CCOC(=O)N1CCN(C(=O)c2ccc3c(c2)N(Cc2cccc(Cl)c2)C(=O)c2ccccc2S3=O)CC1 (centres undefined)
[1]
  cell count: 331 cells
[2]
  activation: 21.2% (inactive)

## CCCc1cc(=O)n2[nH]c(C)c(-c3ccc(OC)cc3)c2n1
[1]
  cell count: 417 cells
[2]
  activation: -0.1% (inactive)

## CC1=NNC(=O)/C1=C\c1cn(-c2ccccc2)nc1-c1ccc(Cl)cc1
[1]
  cell count: 376 cells
[2]
  activation: 30.2% (inactive)

## COc1ccc(N2CCN(C(=O)c3cc(=O)c4ccc(C)cc4o3)CC2)cc1
[1]
  cell count: 331 cells
[2]
  activation: -0.2% (inactive)

## O=C(CNC(=O)c1ccc(N2C(=O)c3ccccc3C2=O)cc1)OCC(=O)c1cccc2ccccc12
[1]
  cell count: 341 cells
[2]
  activation: 0% (inactive)

## Cc1ccc(C(=O)N2CCN(c3ccccn3)CC2)cc1C
[1]
  cell count: 396 cells
[2]
  activation: -0.1% (inactive)

## CC(=O)N1CC=C2C(C#N)=C(N)C(C#N)(C#N)C(C)C2C1 (centres undefined)
[1]
  cell count: 315 cells
[2]
  activation: -0.2% (inactive)

## CCOC(=O)C(CC)(CCC(=O)OC)c1csc(Nc2ccccc2O)n1 (centres undefined)
[1]
  cell count: 367 cells
[2]
  activation: -0.1% (inactive)

## CN(C)c1ccnc(Nc2ccccc2)c1C#N
[1]
  cell count: 373 cells
[2]
  activation: 0.3% (inactive)

## CCOCCCNc1nc2c(C)cccn2c(=O)c1/C=C1\SC(=S)N(CC(C)C)C1=O
[1]
  cell count: 348 cells
[2]
  activation: 1% (inactive)

## c1ccc(-c2cnn3c(-c4ccccc4)c(-c4ccccc4)nc3n2)cc1
[1]
  cell count: 310 cells
[2]
  activation: 42.5% (active)

## S=C(NCCc1ccccc1)N1CCN(C2CCCCC2)CC1
[1]
  cell count: 462 cells
[2]
  activation: -0.1% (inactive)

## Cc1ccc(C(=O)NC(=S)/C=C2\N(C)c3ccccc3C2(C)C)cc1
[1]
  cell count: 272 cells
[2]
  activation: 0.2% (inactive)

## CC(C)(C)NC(=O)CSc1nncn1NCc1c(Cl)cccc1Cl
[1]
  cell count: 294 cells
[2]
  activation: -0.2% (inactive)
